14 compounds from PubChem BioAssay (EPA / NIEHS) can be followed below.

Calls of active or inactive are those of the source. Rule for the calls: active = hit-call score of the fitted dose curve at least 0.9, where 1 is the maximum; inactive = score below 0.9.

Chain of Cytochrome P450 3A7 (Homo sapiens) (P24462 whole entry, looked up): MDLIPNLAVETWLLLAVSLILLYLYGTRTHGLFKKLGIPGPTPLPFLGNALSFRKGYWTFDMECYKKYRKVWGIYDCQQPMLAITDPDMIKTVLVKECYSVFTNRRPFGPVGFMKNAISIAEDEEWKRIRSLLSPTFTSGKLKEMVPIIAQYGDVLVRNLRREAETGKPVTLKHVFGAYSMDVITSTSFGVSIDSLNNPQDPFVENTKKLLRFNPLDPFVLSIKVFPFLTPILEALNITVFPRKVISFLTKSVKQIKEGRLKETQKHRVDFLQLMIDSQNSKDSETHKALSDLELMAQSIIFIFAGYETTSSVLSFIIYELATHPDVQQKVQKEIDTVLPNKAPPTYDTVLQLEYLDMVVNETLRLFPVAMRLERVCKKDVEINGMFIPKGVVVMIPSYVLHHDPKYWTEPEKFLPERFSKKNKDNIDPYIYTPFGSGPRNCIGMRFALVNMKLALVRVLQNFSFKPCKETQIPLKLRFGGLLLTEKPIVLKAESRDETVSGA

Read-out in one assay: Early growth response protein 1 (EGR1) transcription factor, EGR1 (gene 1958)
As to the kind of experiment: LTEA_HepaRG_EGR1: Life Technologies and Expression Analysis (LTEA) Assay for Early growth response protein 1 (EGR1) transcription factor using HepaRG (AID 2283490). The note with it: mRNA level, 48 h; actives raise or lower the signal. Put shortly: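 Differentiated HepaRG cells in serum-free induction medium exposed 48 hours, duplicate, to 8 half-log concentrations up to 100 uM in 0.5% DMSO. EGR1 mRNA measured by TaqMan qRT-PCR, normalized to ACTB, GAPDH, POLR2A; bidirectional fit versus DMSO.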
Consider `Cc1cc(C)cc(C)c1`, for which the outcome was inactive.

For the compound `N#Cc1cccnc1`, the result was inactive.

In the case of `CCCCCCCCCCCCc1cccc(S(=O)(=O)O)c1`, the compound was classed as inactive.

Turning to `Clc1cccc(Cl)c1Cl`, the call was inactive.

`CC(C)(C)c1ccccc1O`: the outcome was inactive.

On to `CN(C)C(=S)S`, for which the result was inactive.

As to `Oc1cc(Cl)c(Cl)cc1Cl`, the compound was called inactive.

Turning to `O=C(N[C@H]1CN2CCC1CC2)c1ccc2c(c1)OCCO2`, the compound was called inactive.

As for `COc1ccccc1N`, the outcome was inactive.

As usually defined, the AC50 is the concentration at which the activity in the assay is half-maximal. On to `O=C(O)C1(c2ccc3c(c2)OC[C@H](Cc2ccc(-c4ccccc4)cc2)[C@H]3O)CCCC1`, for which the concentration at half-maximal activity (AC50) is 81.7 µM (active).

For `OCCN(CCO)CCO`, the call was inactive.

Regarding `Oc1c(Cl)cc(Cl)cc1Cl`, the compound was called inactive.

For `Clc1cccc(Cl)c1`, the compound was called inactive.

For `CC(C)O.CC(C)O.OCCN(CCO)CCO.OCCN(CCO)CCO.[Ti]`, the outcome was inactive.

Read-out in the next assay: Ezrin (EZR), EZR (gene 7430)
As to the kind of experiment: LTEA_HepaRG_EZR: Life Technologies and Expression Analysis (LTEA) Assay for Ezrin (EZR) using HepaRG (AID 2283491). The note with it: mRNA level, 48 h; actives raise or lower the signal. An outline of the steps:
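EZR transcript levels came from Fluidigm qRT-PCR and were normalized to three housekeeping genes after 48 h chemical exposure of HepaRG cells. Dosing used an 8-point half-log series with a 100 uM top concentration in 0.5% DMSO, tested in duplicate; both directions were fitted versus vehicle.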
Consider `Cc1cc(C)cc(C)c1`, for which the call was inactive.

As to `N#Cc1cccnc1`, the compound was called inactive.

Turning to `CCCCCCCCCCCCc1cccc(S(=O)(=O)O)c1`, the call was inactive.

As to `Clc1cccc(Cl)c1Cl`, the outcome was inactive.

Regarding `CC(C)(C)c1ccccc1O`, the result was inactive.

Take `CN(C)C(=S)S`: the compound was classed as inactive.

Take `Oc1cc(Cl)c(Cl)cc1Cl`: the result was inactive.

For `O=C(N[C@H]1CN2CCC1CC2)c1ccc2c(c1)OCCO2`, the result was inactive.

For the compound `COc1ccccc1N`, the call was inactive.

Turning to `O=C(O)C1(c2ccc3c(c2)OC[C@H](Cc2ccc(-c4ccccc4)cc2)[C@H]3O)CCCC1`, the concentration at half-maximal activity (AC50) was 63.1 µM (active).

With `OCCN(CCO)CCO`, the result was inactive.

For the compound `Oc1c(Cl)cc(Cl)cc1Cl`, the compound was classed as inactive.

For the compound `Clc1cccc(Cl)c1`, the outcome was inactive.

Turning to `CC(C)O.CC(C)O.OCCN(CCO)CCO.OCCN(CCO)CCO.[Ti]`, the call was inactive.

Read-out in another assay: Cytochrome P450 3A7 (Homo sapiens) (UniProt P24462)
Kind of assay: LTEA_HepaRG_CYP3A7: Life Technologies and Expression Analysis (LTEA) Assay for CYP3A7 using HepaRG (AID 2283492). The note with it: mRNA level, 48 h; actives raise or lower the signal. An outline of the steps:
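Differentiated HepaRG cells in serum-free induction medium exposed 48 h in duplicate to 8-point half-log series from 100 uM top in 0.5% DMSO. CYP3A7 mRNA by qRT-PCR, normalized to ACTB/GAPDH/POLR2A, bidirectional fit versus DMSO.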
With `Cc1cc(C)cc(C)c1`, the compound was classed as inactive.

With `N#Cc1cccnc1`, the result was inactive.

Take `CCCCCCCCCCCCc1cccc(S(=O)(=O)O)c1`: the concentration at half-maximal activity (AC50) was 20.4 µM (active).

Turning to `Clc1cccc(Cl)c1Cl`, the compound was classed as inactive.

`CC(C)(C)c1ccccc1O`: the AC50 is 4.77 µM (active).

Regarding `CN(C)C(=S)S`, the outcome was inactive.

For `Oc1cc(Cl)c(Cl)cc1Cl`, the compound was called inactive.

Take `O=C(N[C@H]1CN2CCC1CC2)c1ccc2c(c1)OCCO2`: the compound was classed as inactive.

Turning to `COc1ccccc1N`, the compound was called inactive.

With `O=C(O)C1(c2ccc3c(c2)OC[C@H](Cc2ccc(-c4ccccc4)cc2)[C@H]3O)CCCC1`, the compound was classed as inactive.

With `OCCN(CCO)CCO`, the result was inactive.

Regarding `Clc1cccc(Cl)c1`, the compound was called inactive.

Regarding `CC(C)O.CC(C)O.OCCN(CCO)CCO.OCCN(CCO)CCO.[Ti]`, the compound was called inactive.

Read-out in another assay: CYP3A5 (gene 1577)
As to the kind of experiment: LTEA_HepaRG_CYP3A5: Life Technologies and Expression Analysis (LTEA) Assay for CYP3A5 using HepaRG (AID 2283493). The note with it: mRNA level, 48 h; actives raise or lower the signal. Put shortly: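 Differentiated HepaRG cells in serum-free induction medium were dosed 48 h with test chemicals (8-point half-log series, top 100 uM, 0.5% DMSO, duplicate). CYP3A5 mRNA measured by qRT-PCR, normalized to ACTB, GAPDH, POLR2A; bidirectional fit versus DMSO.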
For `Cc1cc(C)cc(C)c1`, the compound was classed as inactive.

Take `N#Cc1cccnc1`: the result was inactive.

For `CCCCCCCCCCCCc1cccc(S(=O)(=O)O)c1`, the call was inactive.

For `Clc1cccc(Cl)c1Cl`, the outcome was inactive.

Take `CC(C)(C)c1ccccc1O`: the call was inactive.

For the compound `CN(C)C(=S)S`, the compound was classed as inactive.

With `Oc1cc(Cl)c(Cl)cc1Cl`, the call was inactive.

With `O=C(N[C@H]1CN2CCC1CC2)c1ccc2c(c1)OCCO2`, the result was inactive.

As to `COc1ccccc1N`, the call was inactive.

On to `O=C(O)C1(c2ccc3c(c2)OC[C@H](Cc2ccc(-c4ccccc4)cc2)[C@H]3O)CCCC1`, for which the half-maximal activity concentration (AC50) is 77 µM (active).

Take `OCCN(CCO)CCO`: the result was inactive.

Regarding `Clc1cccc(Cl)c1`, the call was inactive.

Regarding `CC(C)O.CC(C)O.OCCN(CCO)CCO.OCCN(CCO)CCO.[Ti]`, the compound was called inactive.

Read-out in another assay: Fatty Acid-Binding Protein 1 (FABP1), FABP1 (gene 2168)
As to the kind of experiment: LTEA_HepaRG_FABP1: Life Technologies and Expression Analysis (LTEA) Assay for Fatty Acid-Binding Protein 1 (FABP1) using HepaRG (AID 2283494). The note with it: mRNA level, 48 h; actives raise or lower the signal. Put shortly: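 Differentiated human HepaRG cells exposed 48 h in serum-free induction medium to eight half-log concentrations up to 100 uM (0.5% DMSO), duplicate. FABP1 mRNA by qRT-PCR, normalised to ACTB, GAPDH, POLR2A; bidirectional fitting against DMSO.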
For the compound `Cc1cc(C)cc(C)c1`, the compound was called inactive.

As to `N#Cc1cccnc1`, the result was inactive.

With `CCCCCCCCCCCCc1cccc(S(=O)(=O)O)c1`, the call was inactive.

On to `Clc1cccc(Cl)c1Cl`, for which the compound was classed as inactive.

On to `CC(C)(C)c1ccccc1O`, for which the result was inactive.

With `CN(C)C(=S)S`, the result was inactive.

As for `Oc1cc(Cl)c(Cl)cc1Cl`, the result was inactive.

As to `O=C(N[C@H]1CN2CCC1CC2)c1ccc2c(c1)OCCO2`, the result was inactive.

`COc1ccccc1N`: the result was inactive.

Consider `O=C(O)C1(c2ccc3c(c2)OC[C@H](Cc2ccc(-c4ccccc4)cc2)[C@H]3O)CCCC1`, for which the AC50 is 83.9 µM (active).

As for `OCCN(CCO)CCO`, the outcome was inactive.

As to `Oc1c(Cl)cc(Cl)cc1Cl`, the result was inactive.

In the case of `Clc1cccc(Cl)c1`, the result was inactive.

Turning to `CC(C)O.CC(C)O.OCCN(CCO)CCO.OCCN(CCO)CCO.[Ti]`, the compound was classed as inactive.

Read-out in the next assay: Cytochrome P450 7A1 (Homo sapiens) (UniProt P22680)
As to the kind of experiment: LTEA_HepaRG_CYP7A1: Life Technologies and Expression Analysis (LTEA) Assay for Cytochrome P450 7A1 (CYP7A1) using HepaRG (AID 2283496). The note with it: mRNA level, 48 h; actives raise or lower the signal. Put shortly: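 Gene expression endpoint in human HepaRG liver cells treated for 48 h with test chemicals (up to 100 uM, 0.5% DMSO). Values come from bidirectional concentration-response fitting versus DMSO.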
`Cc1cc(C)cc(C)c1`: the compound was classed as inactive.

As for `N#Cc1cccnc1`, the compound was classed as inactive.

As to `CCCCCCCCCCCCc1cccc(S(=O)(=O)O)c1`, the compound was called inactive.

With `Clc1cccc(Cl)c1Cl`, the result was inactive.

For the compound `CC(C)(C)c1ccccc1O`, the compound was called inactive.

Regarding `Oc1cc(Cl)c(Cl)cc1Cl`, the compound was called inactive.

With `O=C(N[C@H]1CN2CCC1CC2)c1ccc2c(c1)OCCO2`, the call was inactive.

Consider `COc1ccccc1N`, for which the call was inactive.

Consider `O=C(O)C1(c2ccc3c(c2)OC[C@H](Cc2ccc(-c4ccccc4)cc2)[C@H]3O)CCCC1`, for which the call was inactive.

For `OCCN(CCO)CCO`, the compound was classed as inactive.

With `Clc1cccc(Cl)c1`, the call was inactive.

Consider `CC(C)O.CC(C)O.OCCN(CCO)CCO.OCCN(CCO)CCO.[Ti]`, for which the compound was classed as inactive.

Read-out in the next assay: Glutathione S-Transferase (GSTA2), GSTA2 (gene 2939)
As to the kind of experiment: LTEA_HepaRG_GSTA2: Life Technologies and Expression Analysis (LTEA) Assay for Glutathione S-Transferase (GSTA2) using HepaRG (AID 2283497). The note with it: mRNA level, 48 h; actives raise or lower the signal. Put shortly: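 Differentiated human HepaRG cells were exposed in duplicate for 48 h in serum-free induction medium, 8 points from 100 uM top in half-log steps, 0.5% DMSO. GSTA2 mRNA was measured by TaqMan qRT-PCR, normalized to ACTB, GAPDH and POLR2A; bidirectional fit versus DMSO.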
Consider `Cc1cc(C)cc(C)c1`, for which the result was inactive.

As to `N#Cc1cccnc1`, the compound was called inactive.

Take `CCCCCCCCCCCCc1cccc(S(=O)(=O)O)c1`: the compound was called inactive.

On to `Clc1cccc(Cl)c1Cl`, for which the result was inactive.

`CC(C)(C)c1ccccc1O`: the compound was classed as inactive.

In the case of `CN(C)C(=S)S`, the outcome was inactive.

`Oc1cc(Cl)c(Cl)cc1Cl`: the outcome was inactive.

As to `O=C(N[C@H]1CN2CCC1CC2)c1ccc2c(c1)OCCO2`, the result was inactive.

Take `COc1ccccc1N`: the compound was classed as inactive.

Regarding `O=C(O)C1(c2ccc3c(c2)OC[C@H](Cc2ccc(-c4ccccc4)cc2)[C@H]3O)CCCC1`, the AC50 is 80.1 µM (active).

As for `OCCN(CCO)CCO`, the result was inactive.

Take `Oc1c(Cl)cc(Cl)cc1Cl`: the outcome was inactive.

On to `Clc1cccc(Cl)c1`, for which the outcome was inactive.

In the case of `CC(C)O.CC(C)O.OCCN(CCO)CCO.OCCN(CCO)CCO.[Ti]`, the result was inactive.
